Assay results as given in PubChem BioAssay (NCI).
About 83,000 compounds went through this panel and 20% of them were active in at least one assay; those are over-represented in the sample as a whole.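 Single-concentration screen, 48 h exposure, 96-well plates. Endpoint: percent growth. Below 10 = active.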 A number with no mark means an inactive call. The source made the active and inactive calls.

These compounds were tested on LOX IMVI melanoma (assay: NCI-60 one-dose screen, 48 h (100 = growth as untreated, 0 = no growth, -100 = all killed)). Conditions: 10 µM unless noted.
Description: Growth inhibition of the LOX IMVI human tumor cell line is measured as a screen for anti-cancer activity. Cells are grown in 96 well plates and exposed to the test compound for 48 hours. Compounds are tested at a single concentration, which is 10^-5 M for most compounds. The reported endpoint is percent growth (GI% or GIPRCNT), where numbers from 0 - 100% represent growth inhibition, and numbers from -100% - 0 represent cell death. For example, a value of 40 represents 60% growth inhibition. A value of 0 means no net growth occurred over the course of the experiment. A value of -40 indicates 40% of cells at the beginning of the experiment died by the end of the experiment. A value of -100 means all cells are dead at the end of the experiment.
NCI-60 Human Tumor Cell Lines Screen was performed using the standard one-dose NCI protocol, which is described in more detail at https://dtp.cancer.gov/discovery_development/nci-60/default.htm.
Compounds with GIPRCNT values below 10 were considered active. Activity score was based on GIPRCNT using the following formula: […]
Score is 0 for GIPRCNT values of 100 or above, 50 for GIPRCNT values of 0, and 100 for GIPRCNT values of -100.

SMILES | growth
COc1ccc2c(c1)nnn1c3ncccc3c(N=O)c21 | -59.1% (active)
O=C(Nc1ccc(-n2cc(-c3ccncc3)c(-c3ccc(O)c(Cl)c3)n2)cc1)Nc1cc(C(F)(F)F)cc(C(F)(F)F)c1 | 51.4%
CCCc1nn2c(CCC(=O)c3nc4ccc([N+](=O)[O-])cc4[nH]3)nnc2s1 | 95.5%
O=C1OC(N(Cc2ccc(Cl)cc2)c2ccccc2)c2ccccc21 (stereo not given) | 98.9%
O=C(NCCNc1nccc(-c2c(-c3cccc(O)c3)nc3sccn23)n1)c1cc(N2CCOCC2)cc(C(F)(F)F)c1 | 52.3%
Nc1nccc2c1ccn2-c1ccc(NC(=O)Nc2cccc(C(F)(F)F)c2)cc1 | 87.6%
CCNc1cc(S(=O)(=O)O)ccc1C | 97.2%
COc1ccc(-c2nnc(NC(=O)CN3CCN(c4cc5c(cc4F)c(=O)c(C(=O)O)cn5C4CC4)CC3)s2)cc1OC | 74.3%
COc1ccc(SC2c3ccc(O)cc3Oc3nc(N)c(C#N)c(N)c32)cc1 (stereo not given) | 33.7%
CCC(N)(C(=O)O)c1ccc(F)cc1 (stereo not given) | 96%
COc1ccc(C(=O)NC(=O)Nc2ccc3c(c2)NC(=O)/C3=C\c2[nH]c(C)c(CCC(=O)O)c2C)c(F)c1 | 26.9%
CCC(C)Nc1ccc(N)cc1 (stereo not given) | 5.41% (active)
CCC(CC(C)C)Nc1ccc(NC(CC)CC(C)C)cc1 (stereo not given) | 83.4%
CCOc1ccccc1C(=O)N1CCN(c2cc(Cl)cc(Cl)c2)CC1 | 17.7%
CCn1cc(C(=O)O)c(=O)c2cc(F)c(N3CCN(CC(=O)Nc4ccc(C(C)=O)cc4)CC3)cc21 | 96.1%
ClC1c2ccccc2CCc2ccccc21 | 93.6%
COc1cc(/C=C2/Oc3cc4occc4c(OC)c3C2=O)ccc1OCC(=O)Nc1ccncc1 | 99.5%
COc1ccc(Cn2cc3c(c2-c2cc(OC)c(OC)c(OC)c2)CCc2c(CO)noc2-3)cc1 | 30.6%
Clc1ccc2c(c1)nnn1c3ncccc3c(Br)c21 | 77.5%
COc1cccc(-c2nc3sccn3c2-c2ccnc(NCCNC(=O)Nc3cccc(C(F)(F)F)c3)n2)c1 | 44.3%

SMILES | growth
CCc1c2cc(Cl)ccc2n2cc(Cc3ccccc3)[nH]c(=O)c12 | 98.2%
Cc1cn(-c2nc3c(c(NCc4ccccc4)n2)COCC3)c2cccc(C(N)=O)c12 | 16.3% [0.5 µM]
CC/C(=C(\CC)c1ccc(OCCN(CC)CC)cc1)c1ccc(OCCN(CC)CC)cc1 | -5.77% (active)
Cc1ncc(CO)c(C(=O)O)c1O | 102%
COc1ccc(-c2ccc(NC(=O)Nc3ccc(Cl)c(C(F)(F)F)c3)c(C)n2)cc1 | 64.5%
CCOC(=O)C1CN(Cc2ccccc2)C(=O)C1=O (stereo not given) | 104%
CS(=O)(=O)OCC(COS(C)(=O)=O)C(c1ccccc1)c1ccccc1 | 99.7%
Cc1cccc(Cc2cnc(NC(=O)CCc3ccc(C)o3)s2)c1 | 29.9%
C=C1C(=O)O[C@H]2[C@H]1CC/C(COC(=O)c1ccc(Br)cc1)=C\CC[C@@]1(C)O[C@@H]21 | -94.6% (active)
CN[C@@H](CCCNC(N)=NC/C=C(/C)CCC=C(C)C)C(=O)N(C)[C@@H](CCCNC(N)=NCC=C(C)C)C(=O)N[C@H](C)[C@H](OS(=O)(=O)O)c1ccc(OS(=O)(=O)O)c(COS(=O)(=O)O)c1 | 99.7%
C=CC(=O)NC(=O)Nc1ccccc1Cl | 86.1%
Cn1c2ccccc2c2ssc(=S)c21 | 91.9%
COc1cc(NS(C)(=O)=O)ccc1Cc1c2ccccc2nc2ccccc12 | -26.2% (active)
COc1ccc(/C=C2/C(=O)Nc3cc(Cl)c(-c4csc(N)n4)cc32)cc1 | 48.6%
CN1CCN(Cn2nc(-c3cc(Cl)cc(Cl)c3Cl)n(/N=C/c3ccc(Cl)cc3)c2=S)CC1 | 90.4%
O=C(Nc1ccc(F)cc1)Nc1ccc(Br)c(C(F)(F)F)c1 | -16.7% (active)
COc1ccc(C(=O)NC(=O)Nc2ccc3c(c2)NC(=O)/C3=C\c2[nH]c(C)c(C(=O)O)c2C)c(F)c1 | 52.4%
COc1ccc(/C(Cl)=N/N=C(\Cl)c2cc(OC)c(OC)c(OC)c2)cc1OC(C)=O | 96.7%
CC(=O)N1N=C2N(Cc3ccccc3)C(=O)c3c(sc4c3CCCC4)N2C1c1cn(-c2ccccc2)nc1-c1ccc(Cl)cc1 (stereo not given) | 92.9%
COc1ccc2c(c1)C(=O)/C(=C/c1cccc(OCC(=O)c3ccccc3)c1)O2 | -5.01% (active)
